Reference: PubChem BioAssay (EPA / NIEHS)
Where “and” joins values, the source holds several entries; their conditions need not be identical. Equal values may be shown once. Results filed as inconclusive are left out. A structure can be active in one record and inactive in another. Calls of active or inactive are those of the source. The calls were made as follows, unless noted: active = hit-call score of the fitted dose curve at least 0.9, where 1 is the maximum; inactive = score below 0.9.

Assays:
[1] = target: Retinoic acid receptor RXR-alpha (Homo sapiens) (UniProt P19793); assay: ATG_RXRa_TRANS: Attagene TRANS-FACTORIAL HepG2 Assay for human Retinoid X Receptor alpha (RXRa) (AID 2283012; active = hit-call score of the fitted dose curve at least 0.9, where 1 is the maximum)
Method in brief: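 HepG2 cells transiently transfected with multiplexed GAL4-UAS reporter units and chimeric NR-GAL4 fusions, dosed 24 h. Reporter mRNA measured by RT-PCR, FAM labelling, HpaI digestion and capillary electrophoresis; gain-of-signal fitted relative to DMSO baseline.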

[2] = target: human Retinoid X Receptor beta (RXRb), RXRB (gene 6257) (UniProt P28702); assay: ATG_RXRb_TRANS: Attagene TRANS-FACTORIAL HepG2 Assay for human Retinoid X Receptor beta (RXRb) (AID 2283013; active = hit-call score of the fitted dose curve at least 0.9, where 1 is the maximum)
Method in brief: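 HepG2 cells transiently transfected with multiplexed reporter units driven by GAL4-UAS and exogenous chimeric NR-Gal4 proteins; treated 24 h. Reporter mRNA measured by RT-PCR, 6-FAM labelling and capillary electrophoresis; gain-of-signal fitted versus DMSO baseline.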

[3] = target: human Thyroid Receptor alpha (THRa1), THRA (gene 7067) (UniProt P10827); assay: ATG_THRa1_TRANS: Attagene TRANS-FACTORIAL HepG2 Assay for human Thyroid Receptor alpha (THRa1) (AID 2283014; active = hit-call score of the fitted dose curve at least 0.9, where 1 is the maximum)
Method in brief: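 HepG2 cells transiently transfected with multiplexed GAL4-UAS reporter units for exogenous chimeric THRa1-Gal4; reporter mRNA measured 24 h after dosing by RT-PCR, 6-FAM labelling, HpaI digestion and capillary electrophoresis. Gain-of-signal fitted versus DMSO baseline.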

[4] = read-out: E-selectin (Homo sapiens) (UniProt P16581); assay: BSK_3C_Eselectin: BioMAP Diversity Plus: 3C Assay for Eselectin Biomarker Activity (AID 2283015); details: primary human endothelial cells (HUVEC); actives raise or lower the signal;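 as to outcome: cell surface E-selectin protein quantified by ELISA 24 h after dosing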
Method in brief: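 Primary human umbilical vein endothelial cells (3C system) were dosed with chemical and cell-surface E-selectin measured by ELISA 24 h later. Bidirectional curve fitting used DMSO as negative control and baseline.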

[5] = read-out: Interleukin-1 alpha (IL1a), IL1A (gene 3552); assay: BSK_BE3C_IL1a: BioMAP Diversity Plus: BE3C Assay for Interleukin-1 alpha (IL1a) Biomarker Activity (AID 2283016); details: primary human bronchial epithelial cells; actives raise or lower the signal
Method in brief: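 Human primary bronchial epithelial cells (BE3C system) were dosed with compound and IL-1a measured by ELISA 24 h later. Activity was fitted bidirectionally against DMSO baseline; cytotoxicity was tracked in parallel cultures by SRB total-protein staining.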

[6] = read-out: Monocyte Chemoattractant Protein-1 (MCP1), CCL2 (gene 6347); assay: BSK_3C_MCP1: BioMAP Diversity Plus: 3C Assay for Monocyte Chemoattractant Protein-1 (MCP1) Biomarker Activity (AID 2283017); details: primary human endothelial cells (HUVEC); actives raise or lower the signal
Method in brief: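 Primary human umbilical vein endothelial cells (3C system) were exposed to test chemical for 24 h, after which MCP-1 was quantified by ELISA. Activity was fitted bidirectionally against DMSO as negative control and baseline.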

[7] = read-out: Monocyte Chemoattractant Protein-1 (MCP1), CCL2 (gene 6347); assay: BSK_4H_MCP1: BioMAP Diversity Plus: 4H Assay for Monocyte Chemoattractant Protein-1 (MCP1) Biomarker Activity (AID 2283018); details: primary human endothelial cells (HUVEC); actives raise or lower the signal
Method in brief: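 Human umbilical vein endothelial cells (4H system) dosed with chemical; MCP-1 measured by ELISA 24 h after dosing. Bidirectional curve fitting against DMSO negative control as baseline; parallel SRB total-protein staining tracks overt cytotoxicity.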

[8] = read-out: Human Leukocyte Antigen - DR isotype (HLADR), HLA-DRA (gene 3122); assay: BSK_3C_HLADR: BioMAP Diversity Plus: 3C Assay for Human Leukocyte Antigen - DR isotype (HLADR) Biomarker Activity (AID 2283019); details: primary human endothelial cells (HUVEC); actives raise or lower the signal;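 as to outcome: ELISA of cell-surface HLA-DR on HUVEC 24 h after dosing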
Method in brief: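 Primary human umbilical vein endothelial cells (3C system) were dosed with compound and cell-surface HLA-DR was quantified by ELISA at 24 h. Activity was fitted bidirectionally against DMSO as negative control and baseline.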

[9] = read-out: Interleukin-8 (IL8), CXCL8 (gene 3576); assay: BSK_3C_IL8: BioMAP Diversity Plus: 3C Assay for Interleukin-8 (IL8) Biomarker Activity (AID 2283020); details: primary human endothelial cells (HUVEC); actives raise or lower the signal
Method in brief: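 Primary human umbilical vein endothelial cells (3C system) were exposed to test chemical for 24 h, then IL-8 was quantified by ELISA. Responses were fitted bidirectionally against DMSO vehicle as baseline.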

[10] = read-out: Monokine induced gamma interferon (MIG), CXCL9 (gene 4283); assay: BSK_3C_MIG: BioMAP Diversity Plus: 3C Assay for Monokine induced gamma interferon (MIG) Biomarker Activity (AID 2283021); details: primary human endothelial cells (HUVEC); actives raise or lower the signal;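 as to AC50: MIG protein level measured by immunoassay in the treated endothelial cultures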
Method in brief: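 Primary human umbilical vein endothelial cells in the 3C system were exposed to chemical for 24 h, after which MIG was quantified by ELISA. Activity was fitted bidirectionally against DMSO as negative control and baseline.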

Sequence of human Retinoid X Receptor beta (RXRb), RXRB (gene 6257) (P28702 whole entry, looked up, the tested form may be a part): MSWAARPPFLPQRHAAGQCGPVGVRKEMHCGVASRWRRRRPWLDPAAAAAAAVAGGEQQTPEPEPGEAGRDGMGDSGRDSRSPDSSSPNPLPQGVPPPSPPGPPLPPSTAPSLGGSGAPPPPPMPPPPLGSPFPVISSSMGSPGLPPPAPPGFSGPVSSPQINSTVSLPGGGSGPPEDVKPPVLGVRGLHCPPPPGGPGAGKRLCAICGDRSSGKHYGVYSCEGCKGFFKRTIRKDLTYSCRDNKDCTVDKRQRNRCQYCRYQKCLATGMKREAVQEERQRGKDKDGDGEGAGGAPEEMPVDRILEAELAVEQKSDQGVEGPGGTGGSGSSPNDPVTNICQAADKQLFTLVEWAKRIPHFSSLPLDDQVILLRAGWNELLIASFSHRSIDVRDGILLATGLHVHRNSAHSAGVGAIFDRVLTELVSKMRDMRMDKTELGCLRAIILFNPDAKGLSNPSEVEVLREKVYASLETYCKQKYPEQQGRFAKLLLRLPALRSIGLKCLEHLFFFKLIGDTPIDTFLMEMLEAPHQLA
Sequence of human Thyroid Receptor alpha (THRa1), THRA (gene 7067) (P10827 whole entry, looked up, the tested form may be a part): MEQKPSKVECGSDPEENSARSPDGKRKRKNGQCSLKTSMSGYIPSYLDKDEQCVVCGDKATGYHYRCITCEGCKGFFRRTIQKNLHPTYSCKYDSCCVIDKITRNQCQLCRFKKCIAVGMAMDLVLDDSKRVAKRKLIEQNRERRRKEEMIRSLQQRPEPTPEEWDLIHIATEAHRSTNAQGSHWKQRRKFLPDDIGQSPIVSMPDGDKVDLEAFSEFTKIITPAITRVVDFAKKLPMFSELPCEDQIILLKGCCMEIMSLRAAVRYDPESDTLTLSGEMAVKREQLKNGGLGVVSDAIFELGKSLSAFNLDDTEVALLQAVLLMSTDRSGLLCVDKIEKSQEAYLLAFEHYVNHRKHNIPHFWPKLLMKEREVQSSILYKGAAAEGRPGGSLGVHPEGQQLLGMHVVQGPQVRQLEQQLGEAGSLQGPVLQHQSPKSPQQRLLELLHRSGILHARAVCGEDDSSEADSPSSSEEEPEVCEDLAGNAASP
Sequence of Retinoic acid receptor RXR-alpha (Homo sapiens) (P19793 whole entry, looked up, the tested form may be a part): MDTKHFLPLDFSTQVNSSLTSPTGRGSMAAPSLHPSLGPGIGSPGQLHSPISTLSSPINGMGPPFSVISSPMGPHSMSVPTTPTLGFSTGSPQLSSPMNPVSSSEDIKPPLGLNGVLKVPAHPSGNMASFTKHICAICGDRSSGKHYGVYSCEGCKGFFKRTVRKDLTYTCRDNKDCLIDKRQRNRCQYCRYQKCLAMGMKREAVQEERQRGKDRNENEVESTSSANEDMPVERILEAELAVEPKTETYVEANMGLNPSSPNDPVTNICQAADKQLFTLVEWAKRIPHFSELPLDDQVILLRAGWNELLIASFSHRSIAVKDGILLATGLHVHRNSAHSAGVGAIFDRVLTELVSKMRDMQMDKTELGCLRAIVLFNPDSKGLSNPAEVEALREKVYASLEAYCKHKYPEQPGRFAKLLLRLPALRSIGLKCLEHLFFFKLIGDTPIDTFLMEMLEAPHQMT
Sequence of E-selectin (Homo sapiens) (P16581 whole entry, looked up): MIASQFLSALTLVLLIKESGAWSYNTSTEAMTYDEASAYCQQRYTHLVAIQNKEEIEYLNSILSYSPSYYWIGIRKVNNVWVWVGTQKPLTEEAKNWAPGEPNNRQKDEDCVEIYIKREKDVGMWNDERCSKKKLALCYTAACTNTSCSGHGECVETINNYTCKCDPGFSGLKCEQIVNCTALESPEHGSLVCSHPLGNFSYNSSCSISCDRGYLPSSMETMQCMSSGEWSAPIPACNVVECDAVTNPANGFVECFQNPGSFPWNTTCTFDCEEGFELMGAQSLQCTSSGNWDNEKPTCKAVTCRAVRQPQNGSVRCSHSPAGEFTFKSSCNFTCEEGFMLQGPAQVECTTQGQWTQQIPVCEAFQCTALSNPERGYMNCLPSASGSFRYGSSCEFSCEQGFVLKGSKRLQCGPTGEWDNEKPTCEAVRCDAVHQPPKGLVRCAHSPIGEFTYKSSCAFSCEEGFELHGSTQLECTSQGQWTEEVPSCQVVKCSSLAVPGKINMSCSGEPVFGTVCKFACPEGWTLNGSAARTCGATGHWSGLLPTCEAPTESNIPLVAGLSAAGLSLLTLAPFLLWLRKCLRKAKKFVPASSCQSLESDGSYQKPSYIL

SMILES	outcome [1]	outcome [2]	outcome [3]	outcome [4]	outcome [5]	outcome [6]	outcome [7]	outcome [8]	outcome [9]	outcome [10]	AC50 [2]	AC50 [8]	AC50 [7]	AC50 [4]	AC50 [6]	AC50 [9]	AC50 [5]	AC50 [10]	AC50 [3]
CCCOC(=O)c1ccc(C(=O)OCCC)nc1	inactive	inactive	inactive	inactive	inactive	inactive	inactive	inactive	inactive	inactive									
CN(C)C(=O)Nc1ccc(Cl)c(Cl)c1	inactive	inactive	inactive	inactive	inactive	inactive	inactive	inactive	inactive	inactive									
O=C(c1ccc(O)cc1O)c1ccc(O)cc1O	inactive	inactive	inactive	inactive	inactive	inactive	inactive	inactive	inactive	inactive									
CC(C)(c1ccc(O)cc1)c1ccc(O)cc1	inactive	inactive	inactive	inactive	inactive	inactive	inactive	inactive	inactive	inactive	0.00419 µM (active)								
CCN(CC)C(=O)c1cccc(C)c1	inactive	inactive	inactive	inactive	inactive	inactive	inactive	inactive	inactive	inactive									
CCCCCOC(=O)COc1cc(N2C(=O)C3=C(CCCC3)C2=O)c(F)cc1Cl	inactive	inactive		inactive	inactive	inactive	inactive		inactive	inactive		19.2 µM (active)							
CCCCC(CC)CN1C(=O)C2C3C=CC(C3)C2C1=O (stereo not given)	inactive	inactive		inactive	inactive	inactive			inactive	inactive		30.6 µM (active)	19.2 µM (active)						
CCC(O)=C1C(=O)CC(C(=O)O)CC1=O (stereo not given)	inactive	inactive	inactive	inactive	inactive	inactive	inactive	inactive	inactive	inactive									
CCCCOCCOCCOCc1cc2c(cc1CCC)OCO2	inactive	inactive		inactive	inactive	inactive	inactive	inactive	inactive	inactive									
CCOC(=O)C(C)Oc1ccc(Oc2cnc3cc(Cl)ccc3n2)cc1 (stereo not given)	inactive	inactive		inactive	inactive	inactive	inactive	inactive	inactive	inactive									
CC1(C)C(C=C(Cl)Cl)C1C(=O)OCc1cccc(Oc2ccccc2)c1 (stereo not given)	inactive	inactive	inactive	inactive	inactive	inactive	inactive		inactive	inactive		5.44 µM (active)							
S=C(S)NCCNC(=S)S.[Mn+2].[S-]C([S-])=NCCN=C([S-])[S-].[Zn+2]	inactive	inactive	inactive	inactive	inactive	inactive	inactive	inactive	inactive	inactive	20.4 µM (active)	13.3 µM (active) [middle of 4 runs]							
O=C(c1ccccc1)C1CCCCC1	inactive	inactive	inactive	inactive	inactive	inactive	inactive	inactive	inactive	inactive	121 µM (active) and 57 µM (active) and 100 µM (active)								
C[C@]12C[C@H](O)[C@H]3[C@@H](CCC4=CC(=O)CC[C@@]43C)[C@@H]1CC[C@@H]2C(=O)CO	inactive	inactive	inactive	inactive	inactive	inactive	inactive	inactive	inactive	inactive									
CCOC(=O)NCCOc1ccc(Oc2ccccc2)cc1	inactive	inactive	inactive		inactive					inactive		25.5 µM (active)	18.7 µM (active)	21.3 µM (active)	28.5 µM (active)	15 µM (active)			
CCCCC(CC)COC(=O)c1ccccc1C(=O)O (stereo not given)	inactive	inactive	inactive	inactive	inactive	inactive	inactive	inactive	inactive	inactive									
CCC(C)OC(=O)N1CCCCC1CCO (stereo not given)	inactive	inactive	inactive	inactive	inactive	inactive	inactive	inactive	inactive	inactive							981 nM (active)		
CCOC(=O)C(C)Oc1ccc(Oc2nc3ccc(Cl)cc3o2)cc1 (stereo not given)	inactive	inactive	inactive	inactive	inactive		inactive		inactive	inactive		20 µM (active)			20 µM (active)				
C#C[C@]1(O)CC[C@H]2[C@@H]3CCC4=CC(=O)CC[C@@H]4[C@H]3CC[C@@]21CC	inactive	inactive	inactive	inactive	inactive	inactive	inactive		inactive	inactive		20 µM (active)							
CCCCOC(=O)[C@@H](C)Oc1ccc(Oc2ccc(C(F)(F)F)cn2)cc1	inactive	inactive	inactive	inactive	inactive	inactive	inactive	inactive	inactive	inactive									
CCOC(=O)c1ccc(O)cc1	inactive	inactive	inactive	inactive	inactive	inactive	inactive	inactive	inactive	inactive									
N#CSCSc1nc2ccccc2s1	inactive	inactive	inactive								13.3 µM (active)	2.3 µM (active) and 5.63 µM (active)	4.06 µM (active) and 12.2 µM (active)	7.25 µM (active) and 9.01 µM (active)	5.23 µM (active) and 12.1 µM (active)	8.35 µM (active) and 14.4 µM (active)	6.07 µM (active) and 10.3 µM (active)	11 µM (active) and 11.9 µM (active)	
C[C@]12CC[C@@H]3c4ccc(O)cc4C[C@@H](CCCCCCCCCS(=O)CCCC(F)(F)C(F)(F)F)[C@H]3[C@@H]1CC[C@@H]2O (stereo not given in full)	inactive	inactive	inactive	inactive	inactive	inactive	inactive	inactive	inactive	inactive									
CCCN(CCC)C(=O)SCC	inactive	inactive	inactive	inactive	inactive	inactive	inactive	inactive	inactive	inactive									
CCNc1nc(N)nc(Cl)n1	inactive	inactive	inactive	inactive	inactive	inactive	inactive	inactive	inactive	inactive									
CCSC(=O)N(CC(C)C)CC(C)C	inactive	inactive		inactive	inactive	inactive	inactive	inactive	inactive	inactive									
Cc1nn(C)c(Oc2ccccc2)c1C=NOCc1ccc(C(=O)OC(C)(C)C)cc1	inactive	inactive			inactive					inactive		3.97 µM (active)	6.16 µM (active)	20 µM (active)	14.4 µM (active)	9.81 µM (active)			0.109 µM (active)
O=C(O)c1ccccc1	inactive	inactive		inactive	inactive	inactive	inactive	inactive	inactive	inactive									
